# Laboratory results taken from PubChem BioAssay AID1508602 (The Scripps Research Institute Molecular Screening Center, 2020).
# The whole screen tested about 650,000 compounds, of which about 6,800 (1%) were called active. The entries come from a sample that favours actives as a whole. A number with no mark means an inactive call. Rule as the data show it: active = activation above about 4.9%; inactive = the rest.
# Target: G-protein coupled receptor 151 (Homo sapiens) (UniProt Q8TDV0)
# Experiment: activators of human GPR151, primary screen, cell-based, PathHunter beta-arrestin, luminescence (AID 1508602);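 also: 0% = median of compound wells and 100% = cells with positive control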
# Conditions: PathHunter beta-arrestin GPR151 cells, at 11.2 µM, hits give high values
# Sequence of G-protein coupled receptor 151 (Homo sapiens) (Q8TDV0 whole entry, looked up): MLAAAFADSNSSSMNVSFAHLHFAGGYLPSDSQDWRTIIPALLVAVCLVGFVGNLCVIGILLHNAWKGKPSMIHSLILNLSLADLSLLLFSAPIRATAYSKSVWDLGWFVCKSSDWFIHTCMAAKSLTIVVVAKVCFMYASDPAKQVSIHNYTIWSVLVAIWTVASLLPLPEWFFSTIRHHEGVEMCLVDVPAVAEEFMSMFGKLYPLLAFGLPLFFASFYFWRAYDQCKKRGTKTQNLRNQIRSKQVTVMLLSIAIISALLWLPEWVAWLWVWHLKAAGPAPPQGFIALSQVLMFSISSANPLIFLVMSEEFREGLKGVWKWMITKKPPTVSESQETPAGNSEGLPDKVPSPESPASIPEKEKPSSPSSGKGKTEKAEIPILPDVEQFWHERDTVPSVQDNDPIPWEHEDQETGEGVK
row,Structure (SMILES),activation
1,COc1cccc(N(C(=O)c2csnn2)C(C(=O)NC(C)(C)C)c2ccc(F)cc2)c1 (stereo not given),0.396%
2,COCC(=O)NC(C)c1nnc(SCc2ccccc2C)n1C (stereo not given),-0.733%
3,CCOC1=C/C(=C/c2c(N)n3nc(N4CCCC4)sc3nc2=O)C=CC1=O,-1.93%
4,COc1cccc(-c2nnc(NC(=O)CSc3ccccc3)o2)c1,9.1% (active)
5,Cc1ccc(NC(=O)Cn2cc(-c3ccccc3)c(N3CCOCC3)n2)c(C)c1,4.93% (active)
6,CCOC(=O)c1cccc(NC(=O)/C=C/c2ccc(Cl)cc2)c1,-0.517%
7,Cc1cccc(OCCNC(=S)NC(=O)c2cccnc2)c1,7.55% (active)
8,CC(=O)C1=C(c2ccc(C(C)(C)C)cc2)N(C(C)=O)n2cnnc2S1,0.857%
9,CCOc1ccc(C(=O)Nc2ccc(C(=O)OC)cc2)cc1[N+](=O)[O-],1.51%
10,c1ccc(-c2ccccc2OCCNCCN2CCOCC2)cc1,-0.471%
11,CCCc1c(C)nc2c(C(=O)NC3CCCCCCC3)c[nH]n2c1=O,1.02%
12,Cc1nc2ccccc2c(=O)n1-c1ccc(OC(F)(F)C(F)F)cc1,-0.339%
13,O=C(O)CNC(=O)/C=C\c1ccc(Cl)cc1,0.187%
14,COc1ccc(N2CCN(C(=O)c3ccc(Cn4c(=S)[nH]c5ccc(Br)cc5c4=O)cc3)CC2)cc1,-0.211%
15,Cc1cc(Cl)ccc1OCc1nc(-c2ccccc2)no1,1.48%
16,Cc1ccc(S(=O)(=O)NCc2csc(-c3ccccc3)n2)cc1,4.76%
17,Cc1ccccc1CC1(CO)CCCN(Cc2ccncc2)C1 (stereo not given),5.32% (active)
18,COc1cccc(C(=O)Nc2ccc(N3CCCC3=O)cc2)c1,-9.98%
19,O=C(COc1ccc([N+](=O)[O-])cc1)Nc1ccc2oc(-c3cccc(F)c3)nc2c1,6.49% (active)
20,CCCCNc1nc2c(c(=O)[nH]c(=O)n2C)n1CC(O)COC(C)C (stereo not given),0.097%
21,Cn1ccnc1SCc1cc(=O)c(OC(=O)c2c(F)cccc2F)co1,3.4%
22,O=C(CCc1nc2ccccc2[nH]1)N1CCC2(CC1)OCc1cc(Cl)ccc1O2,-0.0529%
23,CC(C)(C)C1(O)CC(=O)C(=O)NN1c1ccccc1 (stereo not given),-0.103%

row,Structure (SMILES),activation
1,c1cncc(Nc2nc(NC3CC3)c3ncn(C4CCCCC4)c3n2)c1,11.5% (active)
2,COc1ccc(C(=O)Nc2c(C)n(C)n(-c3ccccc3)c2=O)c(OC)c1OC,0.96%
3,CC(C)N(CCNc1cc(N2CCOCC2)ncn1)C(C)C,-0.393%
4,COc1cccc(N(CC(=O)NCCSc2ccccn2)S(C)(=O)=O)c1,1.03%
5,O=C1OC(/C=C/c2cccc(Cl)c2Cl)=NC/1=C\c1cccc([N+](=O)[O-])c1,0.433%
6,Cc1ccc(S(=O)(=O)C2(C(=O)Nc3ccc([N+](=O)[O-])cn3)CC2)cc1,0.544%
7,Cc1ccc(C2=CC(c3ccccc3F)n3nnnc3N2)cc1 (stereo not given),0.122%
8,COc1cccc(/C=N/NC(=O)CC23CC4CC(CC(C4)C2)C3)c1O,0.719%
9,CCNc1nc2ccc(C(=O)Nc3ccc(NC(C)=O)cc3)cc2s1,-3.46%
10,O=C1CSC2=NCN(c3ccc(I)cc3)CN12,0.445%
11,CC(C)N(CCNC(=O)c1cccc(-c2cccs2)n1)C(C)C,-1.28%
12,CC1=NN(c2cccc(Cl)c2)C(=O)/C1=C\c1ccc(F)cc1,-0.302%
13,COC(=O)c1cc(CNC(=O)c2cc3ncccn3n2)cc(NC(=O)Cc2ccsc2)c1,-0.0871%
14,COc1ccccc1C1C(C(N)=O)=C(C)Nc2nc(CCCO)nn21 (stereo not given),7.86% (active)
15,O=C(NCCc1ccccc1)C(=O)NCCC1CCCCC1,-1.51%
16,Cc1ccccc1Nc1nnc(SCC(=O)N(C)C)s1,-2.99%
17,COc1cccc(-c2nnc(SCC(=O)NCc3ccccc3)o2)c1,-0.0263%
18,OCC1(Cc2ccccc2C(F)(F)F)CCN(Cc2ccncc2)CC1,-0.707%
19,O=S(=O)(c1ccc(F)cc1)N1CCN(CCCc2ccccc2)CC1,5.43% (active)
20,CC(Oc1cccc(Cl)c1)C(=O)O/N=C(\N)c1ccncc1 (stereo not given),-0.652%
21,OCCNc1ncnc2nc(-c3ccccc3)[nH]c12,0.187%
22,COc1ccc(C(=O)NCC(=O)O)cc1[N+](=O)[O-],-1.88%
23,CN(Cc1ccccc1)C(=O)c1nc2ccc(-c3cn[nH]c3)cc2s1,5.86% (active)

row,Structure (SMILES),activation
1,CC(=O)Nc1ccc(S(=O)(=O)NC2(C(F)(F)F)C(=O)NC(C)=C2C#N)cc1 (stereo not given),0.355%
2,O=C(Cn1c(=O)n(Cc2cccs2)c(=O)c2cccnc21)Nc1ccc(F)cc1,5.75% (active)
3,C=CCN1C(=O)/C(=C\c2cc(Br)ccc2OCC)C(=O)NC1=S,0.0155%
4,CCSc1nnc(CC(N)=O)c2ccccc12,-0.522%
5,O=c1c2c([nH]c(=S)n1Cc1ccco1)-c1ccccc1CC21CCCCC1,-0.102%
6,CCOC(=O)Cc1coc(NC(=O)c2ccc(Cl)cc2)n1,5.28% (active)
7,Cc1ccc(C(=O)COC(=O)c2ccc3nc(-c4ccccc4)c(-c4ccccc4)nc3c2)cc1,-0.519%
8,Cc1cccc(-n2nc3c(c2NC(=O)CCC2CCCCC2)CS(=O)(=O)C3)c1C,5.19% (active)
9,COc1ccc(Nc2nc(-c3ccc(F)cc3)cs2)c(OC)c1,13.1% (active)
10,Cc1csc(COc2ccc(C(=O)NCc3cccs3)cc2)n1,-2.02%
11,Cc1ccc(-c2cnn3ccc(NCc4cccnc4)nc23)cc1C,-1.12%
12,COCCn1cc(C(=O)N2CCCCCC2)c2c3ccccc3n(C)c2c1=O,0.412%
13,COc1ccccc1NC(=O)NCc1nc(-c2ccc(OC)c(OC)c2)no1,7.48% (active)
14,Cc1ccc(C(=O)Oc2ccccc2/C=N/N=C2\NC(=O)C(CC(=O)O)S2)cc1 (stereo not given),7.49% (active)
15,Nc1ncnc(Oc2ccccc2Cl)c1[N+](=O)[O-],1.64%
16,Fc1cccc(C2=NC3(CCCC3)NC2=S)c1,1.94%
17,COc1ccc(OC)c(C2=NOC(C(=O)Nc3cccc(O)c3)C2)c1 (stereo not given),1.6%
18,CSc1nnc2n(/N=C/c3ccc(F)cc3)cnn12,-3.69%
19,CCOc1ccc(NS(=O)(=O)c2ccc(Cl)cc2)cc1,2.4%
20,CC12CCC(C(=O)Nc3c(Cl)cccc3Cl)(CC1=O)C2(C)C (stereo not given),-0.214%
21,COc1c(Cl)ccc(Cl)c1C(=O)Nc1cc(C)cc(C)c1,0.289%
22,Cc1csc(Nc2ncnc(N)c2[N+](=O)[O-])n1,-0.642%
23,O=c1sc2sc(=S)sc2s1,-0.693%

row,Structure (SMILES),activation
1,N#Cc1ccc(C(=O)OCc2ccc(Br)cc2)cc1,-1.47%
2,COc1ccccc1C(=O)N1CCNC(=O)C1CC(=O)Nc1ccc(Cl)cc1 (stereo not given),-1.89%
3,COC(=O)c1cc(NC(=O)C2C3C=CC(C3)C2C(=O)O)cc(C(=O)OC)c1 (stereo not given),-0.454%
4,COc1ccc(CC(=O)Nc2ccc(-c3nnc(-c4ccccc4)o3)cc2)cc1,7.27% (active)
5,COC(=O)c1sccc1N/N=C/c1ccccn1,-4.95%
6,O=C(O)c1cc([N+](=O)[O-])c(NCc2ccccc2)c([N+](=O)[O-])c1,0.643%
7,CCOc1cccc(CN2CCOc3ccc(CN4CCNC(=O)C4CC)cc3C2)c1 (stereo not given),-1.24%
8,COc1cccc(/C=C(\C#N)c2nc3ccc(C)cc3[nH]2)c1OC,13.2% (active)
9,O=C(/C=N/Nc1ccc([N+](=O)[O-])cc1[N+](=O)[O-])c1ccco1,0.644%
10,CCC(CC)C(=O)Nc1cccc(C(=O)Nc2ccccc2C(=O)NC(C)C)c1,0.373%
11,O=C(O)CC(NS(=O)(=O)Cc1ccccc1)c1ccc(F)cc1 (stereo not given),1.1%
12,O=C(C(Cc1ccccc1)N1C(=O)C2C3CCC(C3)C2C1=O)N1CCOCC1 (stereo not given),0.906%
13,Cn1c(=NC(=O)CN2C(=O)c3ccccc3C2=O)sc2cc(F)cc(F)c21,0.254%
14,Cc1ccc2nc3c(cc(C(=O)NC4CCCCC4)c(=N)n3C(C)C)c(=O)n2c1,0.735%
15,Cc1nc(C)n(CCC(=O)N2CCN(Cc3ccccc3F)C[C@@H]2C(C)C)n1,-0.818%
16,COc1ccc(Cn2ccnc2SCC(=O)NCc2ccco2)cc1,0.251%
17,O=C(CCn1nnc2ccccc21)N/N=C/c1ccc2ccccc2c1,-0.0304%
18,O=C(c1ccccc1)N1CCN(c2nc3ccccc3o2)CC1,0.594%
19,Cc1ccc(C2=NC(c3cc(Br)ccc3F)NC(c3cc(Cl)ccc3O)C2)cc1 (stereo not given),10.7% (active)
20,COc1cc(OC)cc(-c2nc3ccccc3c(=O)n2NC(=O)Cc2cccs2)c1,1.45%
21,CC(C)CNC(=O)C(C)N(c1ccccc1)S(C)(=O)=O (stereo not given),1.91%
